Laboratory results reported in PubChem BioAssay AID1259240 (Keith Lab, Institute of Cancer Science, University of …, 2017).
Values without a mark were called inactive. The source made the active and inactive calls. No stated cut-off is given here; in the data, active means fold change mostly below about -2 (no sharp cut-off); inactive means mostly above about -1.8.

assay: TERT promoter activity modulators, primary screen, cell-based, luciferase reporter, human (AID 1259240); settings: A2780 TERT promoter luciferase reporter, 16 h; at 20 µM, fold versus average of vehicle-only wells

Row | SMILES | fold change
1 | COc1ccc(-c2cc3ccccc3n2CC(O)CN2CCN(CCO)CC2)cc1 (centres undefined) | -1.49
2 | Cc1ccc(CNc2nnc(Cc3ccncc3)c3ccccc23)cc1 | -1.59
3 | CCOC(=O)C1CCCN(c2c(NCCCN3CC(C)CC(C)C3)c(=O)c2=O)C1 (centres undefined) | -1.02
4 | COc1ccc(C(=O)CSc2nnc(Cc3cc(=O)[nH]c(=O)[nH]3)n2-c2ccc(Cl)cc2)cc1 | -1.34
5 | COc1nc(NC(C)(C)C)nc(Oc2ccc(=O)[nH]n2)n1 | 2 (active)
6 | CCOC(=O)C1CCCN(c2c(N3CCC(N4CCCCC4)CC3)c(=O)c2=O)C1 (centres undefined) | -1.11
7 | O=c1/c(=C/c2cn(-c3ccccc3)nc2-c2ccccc2)sc2nc(-c3ccco3)nn12 | 1.18
8 | Cc1ccc(SCc2nc3sccn3c2Br)cc1 | -1.17
9 | CCCCCNC(=O)c1ccc(NC2=NC3CS(=O)(=O)CC3S2)cc1 (centres undefined) | 1.22
10 | CC(C)n1cnc2cc(NCc3ccccc3Cl)ccc21 | -2.21 (active)
11 | O=C(CSc1nnc2ccc3ccccc3n12)Nc1ccc2c(c1)OCCO2 | 1.3
12 | Cc1cc(C)n2c(NC(C)C)c(-c3ccc(C)o3)nc2n1 | 1.2
13 | CCOC(=O)C1CCN(c2c(NCCCN3CCCCCC3)c(=O)c2=O)CC1 | -1.3
14 | Cc1nn(-c2nc3ccccc3[nH]2)c(=O)c2ccccc12 | -14.7 (active)
15 | COc1ccc(-c2c(C)oc3c(CN4CCN(C)CC4)c(O)ccc3c2=O)cc1OC | 1.39
16 | Cc1nc(SCC(=O)NCC2CCCO2)c2c(=O)n(C)c(=O)n(C)c2n1 (centres undefined) | 1.01
17 | COc1cc2c(c(OC)c1)C(c1ccc(Br)cc1)CC(=O)N2 (centres undefined) | 1.09
18 | COc1cc(OC)cc(-c2cc(N3C(=O)Nc4ccccc4N3O)n[nH]2)c1 | -1.25
19 | O=C(Cc1ccc(NC2=NC3CS(=O)(=O)CC3S2)cc1)N1CCN(c2ncccn2)CC1 (centres undefined) | 1.14
20 | COc1nc(OCCNS(=O)(=O)c2ccc(C)cc2)nc(N(C)C)n1 | -1.19
21 | O=C1CC(c2cc3c(cc2Cl)OCO3)c2cc3c(cc2N1)OCCO3 (centres undefined) | 1.12
22 | CC(CC(=O)NCCc1c[nH]c2ccccc12)CC1=NS(=O)(=O)c2ccccc2N1 (centres undefined) | -1.46
23 | Cn1c(=O)[nH]c(=O)c2c1nc(NCCCO)n2Cc1ccccc1Cl | -1.16
24 | COc1ccc(-c2nc3s/c(=C\c4cccc(Cl)c4)c(=O)n3n2)cc1OC | -1.08
